This note sets out measurements from the supplement of paper PMC7411054.

Where a name gives a salt, the structure may show the parent alone.

Conditions in all cases: treatment time: 24 h
In one test the test system is HepG2-ACTB-RAB5A. The test can be described thus: lowest phenotypically active concentration; higher = less potent. A digest of the protocol: (§1)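 Cells from fifteen gene-edited reporter lines (A549, HepG2 and WPMY1) were treated for 24 h at 0.3, 1, 3 or 9 µM and imaged live, four wells per condition. Features were normalised per well to solvent control wells. A condition deviated if ≥3 of 4 wells passed the 95th percentile of control Euclidean distances and was reproducible if its median replicate Pearson correlation beat the 95th percentile of non-replicates; phenotypic activity needed both.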

The test system of another test is HepG2-CANX-COX4. Described as above. In short, it runs like this:
as §1

For the next test, the system named is HepG2-TP53BP1-CLTA. Described as above. A digest of the protocol:
as §1

Another test relates to HepG2-TUBA1B-RELA. The description is as above. In short, it runs like this: as §1
For test [1], the system named is WPMY1-ACTB-RAB5A. The description is as above. A digest of the protocol: as §1
In another test the test system is WPMY1-CANX-COX4. The test is described as above. A digest of the protocol:
as §1

The subject of the next test is WPMY1-GM130-SQSTM1. Described as above. In short, it runs like this:
as §1

The next test has as its system WPMY1-TP53BP1-CLTA. The description is as above. A digest of the protocol:
as §1

Another test has as its system WPMY1-TUBA1B-RELA. Described as above. A digest of the protocol: as §1
The test system of test [2] is WPMY1-ACTB-RAB5A. Briefly: phenotypically active (imaging signature differs from DMSO and reproducible) at any of 0.3-9 uM (binary (1 = active, 0 = inactive)); higher = active. In short, it runs like this: as §1

On to `O=C(NC(NC(=S)Nc1ccc(F)c([N+](=O)[O-])c1)C(Cl)(Cl)Cl)C(c1ccccc1)c1ccccc1` (stereo not given), for which the “lowest phenotypically active concentration” value in the test on HepG2-ACTB-RAB5A, with HepG2-CANX-COX4, with HepG2-TP53BP1-CLTA, in the test on HepG2-TUBA1B-RELA, with WPMY1-ACTB-RAB5A [1] and in the test with WPMY1-CANX-COX4 was 9 µM throughout. For the same compound, the “lowest phenotypically active concentration” value with WPMY1-GM130-SQSTM1, with WPMY1-TP53BP1-CLTA and with WPMY1-TUBA1B-RELA was 9 µM each time. In addition, the phenotypically active in the test on WPMY1-ACTB-RAB5A [2] was 1 (active).
Turning to `O=C(NCc1cccc(O)c1)Nc1nc(-c2ccncc2)cs1` [RKI 1447 dihydrochloride], the “lowest phenotypically active concentration” value with HepG2-ACTB-RAB5A, in the test with HepG2-CANX-COX4, with HepG2-TP53BP1-CLTA, with HepG2-TUBA1B-RELA, in the test with WPMY1-ACTB-RAB5A [1] and in the test on WPMY1-CANX-COX4 was at most 0.3 µM in each case. In addition, the “lowest phenotypically active concentration” value with WPMY1-GM130-SQSTM1, with WPMY1-TP53BP1-CLTA and in the test on WPMY1-TUBA1B-RELA was at most 0.3 µM each time. Also, the phenotypically active in the test with WPMY1-ACTB-RAB5A [2] is 1 (active).
For the compound `Cc1cc(C)cc(C(=O)NOCCCCCC(=O)NO)c1`, the “lowest phenotypically active concentration” value is at most 0.3 µM with HepG2-ACTB-RAB5A; at most 0.3 µM in the test with HepG2-CANX-COX4; 1 µM in the test on HepG2-TP53BP1-CLTA; at most 0.3 µM in the test with HepG2-TUBA1B-RELA; 1 µM in the test with WPMY1-ACTB-RAB5A [1]; at most 0.3 µM in the test on WPMY1-CANX-COX4. Besides, the “lowest phenotypically active concentration” value in the test with WPMY1-GM130-SQSTM1, with WPMY1-TP53BP1-CLTA and with WPMY1-TUBA1B-RELA was at most 0.3 µM each time. In addition, in the test with WPMY1-ACTB-RAB5A [2], the phenotypically active is 1 (active).
With `CS(=O)(=O)c1cccc(CNc2nc(Nc3ccc4c(c3)CCC(=O)N4)ncc2C(F)(F)F)c1`, the “lowest phenotypically active concentration” value amounted to 1 µM in the test on HepG2-ACTB-RAB5A; 1 µM in the test on HepG2-CANX-COX4; 1 µM in the test on HepG2-TP53BP1-CLTA; 1 µM in the test on HepG2-TUBA1B-RELA; 1 µM in the test on WPMY1-ACTB-RAB5A [1]; 3 µM in the test with WPMY1-CANX-COX4. For the same compound, the results for the “lowest phenotypically active concentration” value in the test on WPMY1-GM130-SQSTM1, with WPMY1-TP53BP1-CLTA and in the test on WPMY1-TUBA1B-RELA were 3 µM, 1 µM and 3 µM, respectively. Also, the phenotypically active in the test with WPMY1-ACTB-RAB5A [2] was 1 (active).
On to `Cc1cc(Nc2cc(N3CCN(C)CC3)nc(Sc3ccc(NC(=O)C4CC4)cc3)n2)[nH]n1`, for which the “lowest phenotypically active concentration” value with HepG2-ACTB-RAB5A, in the test with HepG2-CANX-COX4, in the test with HepG2-TP53BP1-CLTA, in the test with HepG2-TUBA1B-RELA, in the test on WPMY1-ACTB-RAB5A [1] and with WPMY1-CANX-COX4 was at most 0.3 µM throughout. The “lowest phenotypically active concentration” value with WPMY1-GM130-SQSTM1, in the test with WPMY1-TP53BP1-CLTA and in the test on WPMY1-TUBA1B-RELA was at most 0.3 µM in each case. In the test on WPMY1-ACTB-RAB5A [2], the phenotypically active is 1 (active).
As for `C=CC(=O)Nc1cccc(Nc2nc(Nc3ccc(OCCOC)cc3)ncc2F)c1`, the “lowest phenotypically active concentration” value in the test on HepG2-ACTB-RAB5A was 3 µM; with HepG2-CANX-COX4, 3 µM; with HepG2-TP53BP1-CLTA it was 9 µM; with HepG2-TUBA1B-RELA, 9 µM; in the test on WPMY1-ACTB-RAB5A [1], 3 µM; with WPMY1-CANX-COX4, 3 µM. Besides, the entries for the “lowest phenotypically active concentration” value in the test on WPMY1-GM130-SQSTM1, in the test with WPMY1-TP53BP1-CLTA and with WPMY1-TUBA1B-RELA were 3 µM, 9 µM and 3 µM, respectively. In addition, the phenotypically active with WPMY1-ACTB-RAB5A [2] was 1 (active).
On to `CC(C)c1cc(-c2n[nH]c(=O)n2-c2ccc3c(ccn3C)c2)c(O)cc1O` [ganetespib], for which the “lowest phenotypically active concentration” value with HepG2-ACTB-RAB5A, in the test on HepG2-CANX-COX4, with HepG2-TP53BP1-CLTA, in the test on HepG2-TUBA1B-RELA, in the test with WPMY1-ACTB-RAB5A [1] and with WPMY1-CANX-COX4 was at most 0.3 µM throughout. The “lowest phenotypically active concentration” value in the test on WPMY1-GM130-SQSTM1, in the test on WPMY1-TP53BP1-CLTA and in the test on WPMY1-TUBA1B-RELA was at most 0.3 µM in each case. For the same compound, in the test with WPMY1-ACTB-RAB5A [2], the phenotypically active is 1 (active).
With `C[C@H]1COCCN1c1cc(C2(S(=O)(=O)C3CC3)CC2)nc(-c2ccc(NC(=S)NCCO)cc2)n1`, the “lowest phenotypically active concentration” value with HepG2-ACTB-RAB5A was at most 0.3 µM; with HepG2-CANX-COX4, at most 0.3 µM; with HepG2-TP53BP1-CLTA it was at most 0.3 µM; in the test on HepG2-TUBA1B-RELA, 1 µM; in the test on WPMY1-ACTB-RAB5A [1], at most 0.3 µM; in the test on WPMY1-CANX-COX4, at most 0.3 µM. Also, the “lowest phenotypically active concentration” value with WPMY1-GM130-SQSTM1, with WPMY1-TP53BP1-CLTA and with WPMY1-TUBA1B-RELA was at most 0.3 µM each time. Besides, the phenotypically active with WPMY1-ACTB-RAB5A [2] is 1 (active).
As for `C=CC(=O)N1CCC[C@@H](n2nc(-c3cccc(C(=O)Nc4ccc(C(C)C)c(C)c4)c3)c3c(N)ncnc32)C1`, the “lowest phenotypically active concentration” value is 1 µM in the test with HepG2-ACTB-RAB5A; 1 µM with HepG2-CANX-COX4; 1 µM in the test with HepG2-TP53BP1-CLTA; 1 µM in the test on HepG2-TUBA1B-RELA; 1 µM in the test on WPMY1-ACTB-RAB5A [1]; 3 µM in the test with WPMY1-CANX-COX4. For the same compound, the “lowest phenotypically active concentration” value in the test on WPMY1-GM130-SQSTM1 is 3 µM; with WPMY1-TP53BP1-CLTA, 9 µM; in the test on WPMY1-TUBA1B-RELA it was 3 µM. Moreover, in the test on WPMY1-ACTB-RAB5A [2], the phenotypically active is 1 (active).
As to `O=C1NCCN1CCN1CCC(c2cn(-c3ccc(F)cc3)c3ccc(Cl)cc23)CC1` [sertindole], the “lowest phenotypically active concentration” value with HepG2-ACTB-RAB5A came out at 9 µM; with HepG2-CANX-COX4, 9 µM; with HepG2-TP53BP1-CLTA, 3 µM; in the test on HepG2-TUBA1B-RELA, 3 µM; in the test on WPMY1-ACTB-RAB5A [1], 9 µM; in the test with WPMY1-CANX-COX4, 3 µM. Also, the “lowest phenotypically active concentration” value with WPMY1-GM130-SQSTM1 worked out at 9 µM; in the test on WPMY1-TP53BP1-CLTA, 9 µM; in the test on WPMY1-TUBA1B-RELA, 3 µM. Moreover, the phenotypically active in the test with WPMY1-ACTB-RAB5A [2] is 1 (active).
